LT uptake inh = inhibitors of anthrax lethal toxin internalization | Cells, anthrax lethal toxin internalization, FRET ratio (460/530) | Potency, µM (series often up to 40 µM), inactives show at the top dose activity change, negative = inhibition, hits mostly inhibitors | actives 0.67% (n = 70,000) | AID 912; note: % is set by controls: 0 for no effect and ±100 for the full control effect; nearly all actives have a fitted effect of over 50% in size
AmpC inh det = blocks E. coli AmpC beta-lactamase in presence of detergent | AID 584 | Potency, µM (highest dose often 28.7 µM), for the others: at the top dose activity change, negative = inhibition | purified AmpC, nitrocefin hydrolysis with detergent | P00811 | actives 0.09% (n = 71,000); active = well fitted curve in the direction sought with a large enough effect; inconclusive = small, poorly fitted or top-dose-only effect; note: % is set by controls: 0 for no effect and ±100 for the full control effect
Target sequence (P00811 whole entry, looked up): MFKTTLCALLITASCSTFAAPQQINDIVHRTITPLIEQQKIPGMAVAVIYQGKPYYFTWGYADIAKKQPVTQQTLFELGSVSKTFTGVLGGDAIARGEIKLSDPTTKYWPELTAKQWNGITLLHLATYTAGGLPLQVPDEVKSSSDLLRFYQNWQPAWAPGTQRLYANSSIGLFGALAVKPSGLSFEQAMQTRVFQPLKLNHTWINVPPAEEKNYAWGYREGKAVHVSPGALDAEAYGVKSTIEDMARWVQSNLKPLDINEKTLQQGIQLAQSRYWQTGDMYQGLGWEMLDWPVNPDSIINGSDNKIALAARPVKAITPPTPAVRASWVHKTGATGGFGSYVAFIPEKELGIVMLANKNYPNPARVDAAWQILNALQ
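E. coli AmpC (5.3 nM) in 20 mM phosphate pH 7.0 with 0.01% Triton X-100, preincubated 15 min RT with compound; nitrocefin (2 uL of 800 uM stock) hydrolysis followed by 480 nm absorbance every 20 s over 4 min.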
AmpC nodet inh = AmpC beta-lactamase inhibition, detergent-free assay. P00811. AmpC nitrocefin hydrolysis, absorbance 480 nm, no detergent. Potency, µM (titrated, usually from 28.7 µM), for inactives: at the top dose activity change, negative = inhibition. actives 1.8% (n = 71,000); note: % of control where 0% means no effect
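Enzyme, pH 7.0 phosphate. Compound titrations were pre-incubated with AmpC for 15 min at room temperature before nitrocefin (stock 800 uM) addition; product formation was recorded at 480 nm every 20 s for 4 min.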
Prx2 Sm inh = Schistosoma mansoni Prx2 inhibition; S. mansoni Prx2 activity coupled to TGR/GSH (TGR is thioredoxin glutathione reductase), NADPH fluorescence loss, qHTS; Potency, µM; actives 0.07% (n = 65,000); AID 448
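Enzyme mix: 100 uM NADPH, 25 nM TGR, 700 uM GSH, 50 nM Prx2 in 100 mM phosphate pH 7.4, 10 mM EDTA, 0.01% Tween-20. 15 min RT with compound; NADPH/GSH added, H2O2 starts reaction; NADPH fluorescence read 8 min.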
Active calls of the source: *; ? = inconclusive; · = no result shown; [ ] = remark or other dose. Most compounds without a hit are left out; they make up all but 2.6% or so of the library. Unless noted, calls come from the whole dose curve. Potency is the fitted concentration of half-maximal effect.

SMILES	LT uptake inh	AmpC inh det	AmpC nodet inh	Prx2 Sm inh
O=C(Nc1nc(-c2ccc3c(c2)OCO3)cs1)C1COc2ccccc2O1 (stereo not given)	?	12%	10µM*	>57
CC(C)OCCCNC(=O)Cn1ncc2c(=O)oc3ccccc3c21	5%	-4%	1%	>57
COc1ccc(OC)c(NS(=O)(=O)c2ccc(NC(=O)C3COc4ccccc4O3)cc2)c1 (stereo not given)	?	0%	10µM*	·
CC1=C(C(=O)Nc2ccccc2)C(c2ccco2)C(C#N)=C(SCC(=O)OC(C)C)N1 (stereo not given)	?	6%	16%	·
CCn1c(SCC(=O)Nc2oc(-c3ccccc3)c(-c3ccccc3)c2C#N)nnc1-c1ccco1	?	-3%	?	>57
Cc1ccc(-c2nc(NC(=O)CSc3nnc4scc(-c5ccccc5)n34)ns2)cc1	?	26%	4µM*[single pt active]	>57
CCOC(=O)C1CCCN(c2c(NCCCN(C)Cc3ccccc3)c(=O)c2=O)C1 (stereo not given)	-11%	-3%	-4%	>57
CC(NC(=O)CCNS(=O)(=O)c1ccc2c(c1)c(=O)n(C)c(=O)n2C)c1ccccc1 (stereo not given)	-22%	4%	9%	>57
CC(C)c1cc(C(=O)Nc2cc(Cl)ccc2O)no1	?	1%	-25%	>57
COc1ccccc1N1CCN(Cc2cc(Br)c(O)c3ncccc23)CC1	?	17%	2.5µM*[single pt active]	>57
CC1CCCCN1CCNC(=O)c1cc2c(-c3ccccc3F)nn(C)c2s1 (stereo not given)	7.9µM*	10%	4µM*[single pt active]	>57
CC(C)(C)OC(=O)NCCc1nnc(S(=O)(=O)Cc2ccc(Cl)cc2Cl)o1	?	0.016µM*	0.04µM*	>57
CCCCCCCC/C=C\CCCCCCCC(=O)NCCc1ccc(O)c(O)c1	?	-8%	10µM*	>57
COc1ccc(C2CC(c3cccc(C)c3)n3nc(N)nc3N2)cc1 (stereo not given)	-3%	11%	4µM*[single pt active]	>57
CC(=O)OCC1=C(C(=O)[O-])N2C(=O)[C@@H](NC(=O)CCC[C@@H](N)C(=O)[O-])[C@@H]2SC1.[Zn+2]	1%	-1%	1%	>57
COC(=O)CSc1nc2ccc(NC(=O)CSc3nnnn3Cc3ccccc3)cc2s1	5µM*	0%	?	·
COC(=O)[C@H]1[C@@H]2C[C@H]3c4[nH]c5ccccc5c4CCN3C[C@@H]2CC[C@@H]1O	-4%	1%	32%	>57
COc1cc(NC(=O)C2COc3ccccc3O2)c(OC)cc1Cl (stereo not given)	13µM*	-1%	19%	>57
O=C(Nc1nc(-c2cccs2)cs1)c1cccc(S(=O)(=O)N2CCCCC2)c1	?	-3%	7.9µM*	>57
COc1cc(-c2ccc(N=Nc3ccc4c(S(=O)(=O)O)cc(S(=O)(=O)O)c(N)c4c3O)c(OC)c2)ccc1N=Nc1ccc2c(S(=O)(=O)O)cc(S(=O)(=O)O)c(N)c2c1O	?	?	-41%	>57
CO[C@@H]1/C=C\O[C@]2(C)Oc3c(C)c(O)c4c(O)c(c(/C=N\N5CCN(C)CC5)c(O)c4c3C2=O)NC(=O)/C(C)=C\C=C/[C@H](C)[C@H](O)[C@H](C)[C@H](O)[C@H](C)[C@H](OC(C)=O)[C@@H]1C	-9%	-1%	114%	>57
Cc1cccc(C)c1OC[C@@H](N)C(C)C	0%	-1%	-5%	>57
Cn1c(=O)c2[nH]c(CS(=O)(=O)Cc3nc4c([nH]3)c(=O)n(C)c(=O)n4C)nc2n(C)c1=O	2%[8 µM]	-1%[5.75 µM]	4%[5.75 µM]	>57
Cc1ccc([C@@H](O)c2cnc(C)n2Cc2ccccc2)cc1	-9%[8 µM]	-5%[5.75 µM]	10%[5.75 µM]	>57
CC(=O)n1nc(-c2ccco2)nc1SCc1ccccc1	7.9µM*	-2%	?	?
SMILES	LT uptake inh	AmpC inh det	AmpC nodet inh	Prx2 Sm inh
COc1cccc(Cn2nnc(C(=O)Nc3cc(Cl)ccc3OC)c2N)c1	?	12%	-22%	>57
CCOC(=O)c1cnc2c(C#N)c(C)nn2c1C	-5%	-5%	-7%	>57
COc1ccc(-c2csc(N(CC3CCCO3)C(=O)c3cccs3)n2)cc1 (stereo not given)	-26%	2%	27%	>57
COc1ccc(-c2noc(-c3ccc(Br)o3)n2)cc1OC	?	-2%	9%	>57
Cc1cc(C)n(-c2ccc(C(=O)OCC(=O)c3ccc(Br)s3)cc2)n1	-9%	2%	13µM*[single pt active]	>57
CC(=O)OCC1=C(C(=O)O)N2C(=O)[C@@H](N)[C@@H]2SC1	7%[3.58 µM]	?	5µM*	>57

Bioassay records from PubChem BioAssay.
